The text below walks through data of PubChem BioAssay (NCI).

This is part of a sample that, as a whole, favours compounds with a hit. Of some 83,000 tested, about 20% had one in any assay.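 Interpretation: 100, growth as untreated; towards 0, rising growth inhibition; 0, no net growth; 0 to -100, cell death. Compounds scoring below 10 were considered active.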 A number with no mark means an inactive call. Active and inactive are the calls of the source.

Some test systems named below: SK-MEL-2 melanoma; EKVX NSCLC; SN12C renal; UO-31 renal; TK-10 renal; ACHN renal; CAKI-1 renal; A498 renal; CCRF-CEM leukemia; MOLT-4 leukemia; SR leukemia; RPMI-8226 leukemia; OVCAR-8 ovarian; OVCAR-4 ovarian; SK-OV-3 ovarian; IGROV1 ovarian; OVCAR-3 ovarian; HS 578T breast; NCI/ADR-RES ovarian; OVCAR-5 ovarian.
What all share (experiment): NCI-60 one-dose screen, 48 h (100 = growth as untreated, 0 = no growth, -100 = all killed)
Common to all, as to details: 10 µM unless noted

In the case of `COC(=O)C(Br)(C(=O)OC)C(Br)C(Br)C(Br)c1ccccc1` (centres undefined), the growth with SK-MEL-2 melanoma is 83.6%; in the test with EKVX NSCLC, 105%; with SN12C renal, 96.7%; in the test with UO-31 renal, -8.98% (active); with TK-10 renal, -45.2% (active); with ACHN renal it was -70% (active). Moreover, the growth is -69.6% (active) in the test on CAKI-1 renal; 101% with A498 renal; 0.438% (active) with CCRF-CEM leukemia; 50.1% in the test with MOLT-4 leukemia; 47.6% with SR leukemia; 106% with RPMI-8226 leukemia. The growth in the test on OVCAR-8 ovarian is 73.1%; in the test on OVCAR-4 ovarian it was 83.6%; with SK-OV-3 ovarian it was 102%; in the test with IGROV1 ovarian, 39.1%; in the test on OVCAR-3 ovarian, -37% (active); in the test on HS 578T breast it was 114%. In the test on NCI/ADR-RES ovarian, the growth is 104%.
`O=C(Nc1ccc(Cl)cc1)c1cc(-c2ccc(Cl)cc2)c2sc(=O)[nH]c2n1`: the growth with SK-MEL-2 melanoma is -29.3% (active); in the test on EKVX NSCLC it was 9.13% (active); in the test with SN12C renal, -9.7% (active); with UO-31 renal, -5.54% (active); in the test with TK-10 renal, 0.672% (active); in the test with ACHN renal, 0.731% (active). Further, the growth in the test on CAKI-1 renal is 8.17% (active); in the test on A498 renal it was -43.8% (active); in the test with CCRF-CEM leukemia, 5.46% (active); with MOLT-4 leukemia, -24.2% (active); in the test with SR leukemia, 2% (active); with RPMI-8226 leukemia, -6.18% (active). Besides, the growth in the test on OVCAR-8 ovarian is 4.75% (active); in the test on OVCAR-4 ovarian, 13%; in the test with SK-OV-3 ovarian it was -24.3% (active); with IGROV1 ovarian it was 28.1%; in the test with OVCAR-3 ovarian it was 1.82% (active); in the test with HS 578T breast, -14.4% (active). In the test with NCI/ADR-RES ovarian, the growth was 5.64% (active).
For the molecule `CCN1C(=O)N(CC)C2C1NC(=O)N2/N=C/C=C/c1ccccc1` (centres undefined), the growth in the test with SK-MEL-2 melanoma was 34.3%; in the test with EKVX NSCLC it was 53.8%; in the test with SN12C renal, 61.3%; with UO-31 renal, 57.6%; in the test on TK-10 renal, 69.3%; in the test on ACHN renal it was 48.1%. Also, the growth with CAKI-1 renal was 47.2%; in the test on A498 renal, 25.2%; with CCRF-CEM leukemia it was 19.1%; with MOLT-4 leukemia it was 43.7%; in the test on SR leukemia, 20.3%; in the test with OVCAR-8 ovarian it was 60.5%. Further, the growth in the test on OVCAR-5 ovarian is 80.1%; with OVCAR-4 ovarian, 64.4%; in the test on SK-OV-3 ovarian it was 36.7%; with IGROV1 ovarian, 53.2%; in the test on OVCAR-3 ovarian, 7.58% (active); in the test with HS 578T breast, 34.8%. Further, in the test on NCI/ADR-RES ovarian, the growth was 38.7%.
On to `C/C(=N\Nc1ccc([N+](=O)[O-])cn1)c1ccc(N)cc1`, for which the growth with SK-MEL-2 melanoma is 100%; with EKVX NSCLC, 109%; in the test on SN12C renal, 94.8%; in the test on UO-31 renal, 87.7%; in the test on TK-10 renal, 105%; with ACHN renal, 97.8%. For the same molecule, the growth in the test on CAKI-1 renal is 101%; in the test on A498 renal, 82.4%; with CCRF-CEM leukemia it was 96.3%; in the test with MOLT-4 leukemia, -11.7% (active); with SR leukemia it was 21.8%; in the test with OVCAR-8 ovarian, 109%. Also, the growth in the test with OVCAR-5 ovarian was 98.2%; with SK-OV-3 ovarian, 115%; with IGROV1 ovarian, 93.5%; in the test with OVCAR-3 ovarian it was 101%; in the test on HS 578T breast, 109%; in the test with NCI/ADR-RES ovarian, 115%.
Regarding `CN(C)CCNC(=O)n1cc(-c2ccncc2)c(-c2cc(O)cc(Cl)c2)n1`, the growth was 96.3% with SK-MEL-2 melanoma; 107% in the test with EKVX NSCLC; 91.9% in the test with SN12C renal; 104% with UO-31 renal; 92.6% in the test with TK-10 renal; 80.6% in the test on ACHN renal. Also, the growth with CAKI-1 renal was 109%; with A498 renal it was 82.2%; in the test with CCRF-CEM leukemia, 88%; with MOLT-4 leukemia, 86.4%; with SR leukemia, 29.6%; with OVCAR-8 ovarian it was 86.9%. Further, the growth in the test with OVCAR-5 ovarian is 106%; with OVCAR-4 ovarian, 118%; in the test on SK-OV-3 ovarian, 90.8%; with IGROV1 ovarian, 107%; in the test with OVCAR-3 ovarian, 109%; in the test with HS 578T breast it was 93.3%. Also, in the test on NCI/ADR-RES ovarian, the growth is 100%.
For `CC(=O)N1N=C(C2C(=O)N(C)C(=O)N(C)C2=O)CC1c1ccccc1C(=O)O` (centres undefined), the growth in the test with SK-MEL-2 melanoma was 102%; in the test on EKVX NSCLC it was 105%; with SN12C renal it was 101%; in the test on UO-31 renal, 87.4%; with TK-10 renal, 97.6%; in the test on ACHN renal, 98.9%. The growth with CAKI-1 renal was 94.8%; in the test on A498 renal, 91.7%; with CCRF-CEM leukemia it was 94.6%; in the test on MOLT-4 leukemia it was 97.1%; in the test with SR leukemia, 93%; in the test with OVCAR-8 ovarian it was 103%. Besides, the growth in the test on OVCAR-5 ovarian was 104%; with OVCAR-4 ovarian it was 113%; in the test on SK-OV-3 ovarian it was 94.8%; in the test on IGROV1 ovarian, 112%; with OVCAR-3 ovarian it was 109%; with HS 578T breast, 92.1%. Moreover, the growth in the test on NCI/ADR-RES ovarian is 105%.
On to `COc1ccc(-c2cnnn2-c2nonc2-n2cccc2)cc1`, for which the growth with SK-MEL-2 melanoma was 54.6%; in the test on EKVX NSCLC it was 55.6%; in the test on SN12C renal it was 43.9%; in the test on UO-31 renal it was 44.2%; with TK-10 renal, 63.7%; in the test on ACHN renal, 48.2%. Further, the growth is 45.5% in the test on CAKI-1 renal; -4.22% (active) with A498 renal; 14.1% with CCRF-CEM leukemia; 5.61% (active) in the test with MOLT-4 leukemia; 27.9% in the test on RPMI-8226 leukemia; 31.3% in the test with OVCAR-8 ovarian. The growth was 37.2% in the test with OVCAR-5 ovarian; 42.9% in the test with OVCAR-4 ovarian; -4.76% (active) in the test on SK-OV-3 ovarian; 28.9% with IGROV1 ovarian; -38.9% (active) with OVCAR-3 ovarian; -1.93% (active) with HS 578T breast.
For the molecule `C=CCOC(=O)C1=C(C)NC2=C(C(=O)CC(C)(C)C2)C1c1ccc(OC)cc1` (centres undefined), the growth with SK-MEL-2 melanoma was 95%; with EKVX NSCLC it was 101%; in the test on SN12C renal, 106%; in the test with UO-31 renal, 85.2%; in the test with TK-10 renal it was 114%; with ACHN renal, 98.6%. The growth in the test with CAKI-1 renal is 80.8%; with A498 renal it was 85.5%; in the test on CCRF-CEM leukemia, 97.4%; in the test with MOLT-4 leukemia, 89.7%; in the test with SR leukemia it was 98.8%; in the test on OVCAR-8 ovarian, 93%. Moreover, the growth in the test on OVCAR-5 ovarian was 107%; with SK-OV-3 ovarian it was 82.1%; in the test on IGROV1 ovarian, 105%; in the test with OVCAR-3 ovarian, 107%; with HS 578T breast, 90.6%; in the test on NCI/ADR-RES ovarian it was 103%.
